Results as given in PubChem BioAssay AID2391 (Southern Research Specialized Biocontainment Screening …, 2010).
About 410 (0.13%) of roughly 310,000 compounds were called active. Another 2% or so got no clear call; they are omitted. The rule behind the calls is not given here. These entries were drawn from the full list. Entries with a potency or affinity are not part of this list.

test: RSV antiviral activity via CPE protection, HEp-2 cells, primary 10 µM value included (AID 2391); settings: RSV-induced CPE inhibition, at 10 µM, stronger effect = higher value

CPE inhibition, inactive:
CCCC[C@@H]1CNCCN1CCc1cccc2ccccc12 -0.31%, Cc1cccc(NS(=O)(=O)c2ccc(C(=O)NCC3CCCO3)cc2)c1C (configuration not stated) 2.28%, CN(C)c1nc(C(N)=O)nc(N2CCOCC2)n1 0.62%, Cc1cc(C)n(CCCNC(=O)CN(C)S(=O)(=O)c2ccc(Cl)cc2)n1 -0.89%, Cc1ccc(-c2nc(CSCC(=O)N3CCCC3)c(C)o2)cc1 20.2%, Cc1oc(-c2ccccc2Cl)nc1CSCC(=O)O 2.04%, CC(=O)c1ccc(Nc2nc(=O)c3cccnc3s2)cc1 -0.53%, Cc1ccc(Nc2nc(=O)c3cccnc3s2)cc1 4.1%, CC(=O)c1cccc(Nc2nc(=O)c3cccnc3s2)c1 -1.05%, O=c1nc(Nc2ccc(OCc3ccccc3)cc2)sc2ncccc12 43.1%, O=C(O)CSc1nnc(COc2ccc(Br)cc2)n1-c1ccccc1 1.47%, COC(=O)c1sccc1S(=O)(=O)N1CCCC(N(C)CCc2ccccn2)C1 (configuration not stated) -0.75%, O=C(c1cc2ccccc2oc1=O)N(c1ccc(Cl)cc1)C1C=CS(=O)(=O)C1 (configuration not stated) 1.15%, Cc1ccc(N(CCCCN2C(=O)c3ccccc3C2=O)C(=O)c2ccc(Cl)s2)cc1 44.1%, O=C1c2ccccc2C(=O)N1CCCCN(C(=O)c1cc([N+](=O)[O-])cc([N+](=O)[O-])c1)c1ccc(Cl)cc1 46.5%, O=C1c2ccccc2C(=O)N1CCCCN(C(=O)c1ccc(Cl)s1)c1ccc(Cl)cc1 42.2%, O=C1c2ccccc2C(=O)N1CCCCN(C(=O)c1cccc([N+](=O)[O-])c1)c1ccc(Cl)cc1 60.5%, CCN(C(=O)c1cc2ccccc2oc1=O)c1ccccc1 0.2%, CN(Cc1ccccc1)C(=O)N[C@@H](Cc1ccccc1)C(=O)O 0.64%, COc1cccc(CCc2nnc(CCC(=O)NC(C)c3c(C)nn(C)c3C)o2)c1 (configuration not stated) 0.66%, COc1ccc(OC)c(CN2CCN(C(=O)c3ccc(F)cc3)CC2)c1 2.45%, CC(C)Cc1nnc(NC(=O)CCC(=O)Nc2ccccc2F)s1 1.44%, Nc1ccc(-c2nc3ccc(N)cc3s2)cc1 -1.51%, Nc1ccc(-c2nc3ccc(C(=O)O)cc3s2)cc1 -1.01%, CCc1n(CC(O)COCC2CC=CCC2)c2ccccc2[n+]1C (configuration not stated) 0.73%, O=C(NCc1ccc(F)cc1Cl)C1CCN(S(=O)(=O)N2CCCCC2)CC1 4.02%, Cc1ccc(S(=O)(=O)N(C)C)cc1NC(=O)COC(=O)CCC1CCCCC1 -0.99%, Cc1ccc(C)c(NC(=O)CN(C)C(=O)c2ccc(-c3cccc(C(F)(F)F)c3)o2)c1 0%, Clc1ccc(OCc2cn3ccccc3n2)c2ncccc12 4.9%, Cc1cccc2nc(COc3ccc4ccccc4c3Br)cn12 8.72%, CCn1c(CNS(=O)(=O)c2ccc(Br)cc2)n[nH]c1=S 0.55%, Cc1[nH]c2ccccc2c1/C=N/Nc1ccc([N+](=O)[O-])cc1S(=O)(=O)Nc1ccc(Cl)cc1 1.27%, Cc1[nH]c2ccccc2c1/C=N/NC(=O)c1cccc([N+](=O)[O-])c1 1.07%, C=CCc1cc(Cl)ccc1OCCCNC(C)CC (configuration not stated) 0.05%, CSc1ccc(/C=C(/NC(=O)c2ccc(C)cc2)C(=O)Nc2cccc(C)c2)cc1 2.91%, O=C(O)c1cccc(COc2ccccc2Cl)c1 1.88%, COc1ccc(OCc2cccc(C(=O)O)c2)cc1 0.64%, COc1cc(CO)ccc1Oc1nc2ccccc2n2cnnc12 2.05%, O=C1c2cccnc2C(Nc2ccc(Cl)cc2)N1Cc1cccs1 (configuration not stated) 46.8%, Cc1ccc(NC2c3ncccc3C(=O)N2Cc2cccs2)cc1C (configuration not stated) 13.8%, Cc1ccc(NC2c3ncccc3C(=O)N2Cc2cccs2)cc1 (configuration not stated) 8.2%, O=C1c2cccnc2C(Nc2ccc(F)c(Cl)c2)N1Cc1cccs1 (configuration not stated) 18%, CCOC(=O)CNC(=O)c1ccc2[nH]c3ccccc3c2c1 2.11%, CCCn1c(SCC(=O)c2cc(OC)ccc2OC)nnc1-c1ccco1 1.5%, CCOc1ccc(C(c2c(O)nc(SC)[nH]c2=O)c2c(O)nc(SC)[nH]c2=O)cc1 1.1%, CCOC(=O)Cc1csc(NC(=O)C(NC(=O)C2CCCCC2)C(C)C)n1 (configuration not stated) 3.52%, O=[N+]([O-])c1cccc(-c2csc(Nc3ccccc3)n2)c1 0.52%, COc1ccccc1Nc1nc(-c2cccnc2)cs1 7.69%, CC(=O)c1ccc(OCCCC(=O)Nc2ccc(S(=O)(=O)N3CCOCC3)cc2)cc1 14.5%, COc1ccc(C(=O)Nc2nc3ccccc3s2)c(OC)c1 9.57%, COc1ccc(C(=O)Nc2nc3ccccc3s2)cc1 4.56%, COc1ccc(C(C)=O)cc1CSc1nc2ccccc2c(=O)n1-c1ccccc1 3.07%, Cc1c(C(=O)O)oc2c1ccc1ccccc12 9.18%, COc1ccccc1OCC(=O)Nc1ccc2c(c1)OCO2 1.74%, COC(=O)CN1C(c2ccc(Cl)cc2)=Nc2ccc(Cl)cc2C1c1ccccc1 (configuration not stated) 11.1%, O=C1CN2C(=Nc3ccc(Br)cc3C2c2ccccc2)CCN1 (configuration not stated) -0.32%, CCc1ccc(CNC(=O)c2ccc(OC3CCN(C(C)=O)CC3)c(OC)c2)nc1 1.43%, Cc1cc(C)c(NC(=O)c2cccc(NC(=O)c3ccco3)c2)c(C)c1 2.64%, O=C(O)CSc1nnc(Cn2c(=O)sc3ccccc32)n1-c1cccc(Cl)c1 0.38%, NC(=O)CSc1nnc(Cn2c(=O)sc3ccccc32)n1-c1cccc(Cl)c1 2.54%, Cc1ccc(N2CCN(c3ccc(NC(=O)CCC(=O)O)cc3)CC2)cc1 -0.44%, CCCOc1ccc(NC(=O)c2cc3cc(C)ccc3[nH]2)cc1 -0.27%, CC(=O)c1ccc2c(c1)C1C=CCC1C(c1ccncc1)N2 (configuration not stated) -0.18%, Cc1cc(C)c(NC(=O)c2ccc(S(=O)(=O)N3CCOCC3)cc2)c(C)c1 1.1%, O=C(O)c1cc(Cl)c2c(c1)[C@@H]1C=CC[C@@H]1[C@H](c1ccc(S(=O)(=O)N3CCOCC3)cc1)N2 0.29%, Cc1cc(C)c2c(c1)[C@@H]1C=CC[C@@H]1[C@H](c1ccc(S(=O)(=O)N3CCOCC3)cc1)N2 0.17%, COc1ccc(N(CC(=O)Nc2ccc(F)cc2F)S(=O)(=O)c2c(C)nn(C)c2C)cc1 -1.28%, Cc1cc(-n2c(C)cc(C(=O)CN3C(=O)NC4(CCCCC4C)C3=O)c2C)no1 (configuration not stated) 1.72%, COc1ccc(N2CCN(c3nc4c(c(=O)n(C)c(=O)n4C)n3CCCc3ccccc3)CC2)cc1 -1.29%, CCOC(=O)C[C@H]1c2ccccc2S(=O)(=O)N1Cc1cc(OC)c(OC)c(OC)c1 1.62%, Cc1ccccc1NC(=S)NCCc1ccc(S(N)(=O)=O)cc1 1.91%, Cc1ccc(S(=O)(=O)N2CCCCC2CCNC(=O)C(=O)NC2CC2)cc1 (configuration not stated) 0.46%, Cc1ccc(C)c(S(=O)(=O)N2CCCCC2CCNC(=O)C(=O)NC2CC2)c1 (configuration not stated) -1.15%, Cc1ccc(CN(C)C(=O)c2cc(COc3ccc(F)cc3Cl)on2)o1 6.3%, CSc1ccccc1OCc1cc(C(=O)N(C)Cc2cc(C)[nH]n2)no1 4.8%, Cc1ccc(S(=O)(=O)NCCC(=O)NCc2ccccn2)cc1 -1.85%, O=C(O)c1cccc(CN2C(=O)c3ccccc3C2=O)c1 2.88%, O=[N+]([O-])c1ccccc1S(=O)(=O)Nc1ccc(-c2ccc(N3CCOCC3)nn2)cc1 -1.46%, O=[N+]([O-])c1ccc(S(=O)(=O)Nc2cccc(-c3ccc(N4CCCC4)nn3)c2)cc1 22.4%, O=[N+]([O-])c1ccccc1S(=O)(=O)Nc1ccc(-c2ccc(N3CCCC3)nn2)cc1 -1.43%, O=[N+]([O-])c1ccc(S(=O)(=O)Nc2cccc(-c3ccc(N4CCOCC4)nn3)c2)cc1 38.2%, COc1ccc([N+](=O)[O-])cc1NC(=O)Cn1ccsc1=N 4.59%, O=C(Nc1cccc(Cl)c1)c1ccc(NCCCN2CCOCC2)c([N+](=O)[O-])c1 5.44%, O=C(NCc1cccnc1)Nc1ccc(Br)cc1Cl 1.28%, COc1ccc(N2CCN(C(=O)CCc3cc(OC)c(OC)c(OC)c3)CC2)cc1 1.91%, CN(C)CCCNc1cc(-c2ccccc2)nc2cc(-c3cccc(F)c3)nn12 -1.34%, COCCNc1cc(C)nc2cc(-c3ccc(C)cc3)nn12 2.67%, Cc1cc(NCCCO)n2nc(-c3cccs3)cc2n1 9%, Cc1cc(NCCCn2ccnc2)n2nc(-c3ccc(F)cc3)cc2n1 -1.16%, Cc1nc2cc(NC(=O)N(C)c3ccc4ccccc4c3)ccc2o1 12.7%, CCOCCCn1c(SCC(=O)Nc2ccc(NC(C)=O)cc2)nc2ccccc2c1=O 0.96%, CC(=O)c1c(C)[nH]c(C(=O)OCC(=O)Nc2cccc(S(=O)(=O)N(C)C)c2)c1C 6.22%
